Screening data as filed in PubChem BioAssay.
SENP8 block-1: blocks human SENP8 cleavage of Nedd8 substrate; inhibition, % at 20 µM; 360,000 tested, 0.64% active; recombinant SENP8, Nedd8 substrate fluorescence; Q96LD8; in the data active means inhibition mostly above about 40%, no sharp cut-off; inactive means mostly below about 27%
Target sequence (Q96LD8 whole entry, looked up): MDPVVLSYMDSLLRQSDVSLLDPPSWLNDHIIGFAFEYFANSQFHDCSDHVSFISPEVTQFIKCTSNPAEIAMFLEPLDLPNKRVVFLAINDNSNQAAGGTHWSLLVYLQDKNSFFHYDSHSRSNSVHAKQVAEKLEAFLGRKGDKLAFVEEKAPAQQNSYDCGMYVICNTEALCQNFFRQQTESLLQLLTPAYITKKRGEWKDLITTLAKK
SENP8 block-2: inhibitors of human SENP8 protease | purified SENP8, Z-RLRGG-aminoluciferin cleavage, luminescence | 330,000 tested, 1.2% active | AID 2540 | Q96LD8 | inhibition, % at 10 µM; in the data active means inhibition above about 50%
SENP7 block: SENP7 protease inhibition | Q9BQF6 | AID 434973 | recombinant SENP7, Z-RLRGG-aminoluciferin luminescence, 40 min | 330,000 tested, 1.5% active | inhibition, % at 5 µM;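 active means inhibition above about 50% at the single test dose, limit read from the data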;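 further: plate controls were DMSO with enzyme for no effect and no enzyme buffer wells for full effect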
Target sequence (Q9BQF6 706-1050 limits assumed): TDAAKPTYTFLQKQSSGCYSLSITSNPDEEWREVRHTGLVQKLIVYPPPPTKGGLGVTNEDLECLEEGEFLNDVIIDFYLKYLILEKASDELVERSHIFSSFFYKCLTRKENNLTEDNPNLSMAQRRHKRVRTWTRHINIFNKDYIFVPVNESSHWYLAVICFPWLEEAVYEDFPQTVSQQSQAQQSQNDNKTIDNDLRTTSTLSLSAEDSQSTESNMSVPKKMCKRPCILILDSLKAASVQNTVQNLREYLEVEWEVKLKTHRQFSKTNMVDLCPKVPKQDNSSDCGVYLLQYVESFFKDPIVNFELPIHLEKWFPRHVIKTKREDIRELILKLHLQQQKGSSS
Platelet DG rel: platelet dense granule release activity | human platelet-rich plasma, SFLLRN dense granule ATP release, luminescence | AID 1663 | inhibition, %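 (compounds screened at 7.5 µM in platelet-rich plasma)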 | 300,000 tested, 0.22% active;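 active means mean replicate score, as percent of positive control, at or above 50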
SENP6 inh: blocks the human protease SENP6. AID 2599. Recombinant SENP6 catalytic domain, aminoluciferin luminescence. 330,000 tested, 1.8% active. inhibition, % at 10 µM. Q9GZR1;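 active means inhibition above about 50% at the single tested dose, limit read from the data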;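 further: plate controls were DMSO wells with enzyme for no effect and DMSO wells lacking enzyme for full effect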
Active calls of the source: *. Only some compounds are listed: those with a hit (about 2.4% of all), similar ones and a draw of the others.

Screening CCS(=O)(=O)Nc1ccc(-c2nnc(SCC(=O)OC)o2)cc1 returned SENP8 block-1 12, SENP8 block-2 -1, SENP7 block 6, Platelet DG rel 50* and SENP6 inh -12.
CC1CCc2sc(C(=O)NN=C3CCCC3)cc2C1 (stereo not given) was read as SENP8 block-1 6.
For Cc1cccc(-c2nc3cc(NC(=O)C4CCCO4)ccc3o2)c1 (stereo not given) the results were SENP8 block-1 -410 and Platelet DG rel 59*.
`O=[N+]([O-])c1ccc(NN=Cc2ccccc2O)nc1` gave SENP8 block-1 -198.
For CCOC(=O)c1c(NC(=O)/C=C/c2ccc3c(c2)OCO3)sc(C)c1CC the results were SENP8 block-1 -272, SENP8 block-2 -5, SENP7 block -2, Platelet DG rel 54* and SENP6 inh -18.
`Cc1cccc2c(N=Nc3ccc(S(=O)(=O)Nc4ccc(Cl)cc4)cc3[N+](=O)[O-])c(O)[nH]c12` gave SENP8 block-1 40*, SENP8 block-2 1, SENP7 block -2, Platelet DG rel -5 and SENP6 inh -13.
Cc1ccc2cc(NC(=O)CC(CC(=O)O)c3ccccc3)ccc2n1 (stereo not given) was read as SENP8 block-1 -17, SENP8 block-2 8, SENP7 block 6, Platelet DG rel 2 and SENP6 inh -21.
CC1=NN(c2nc(-c3ccc(C)cc3)cs2)C(=O)C1N=Nc1ccc2ccccc2c1 (stereo not given) was read as SENP8 block-1 55*, SENP8 block-2 -2, SENP7 block 5, Platelet DG rel 3 and SENP6 inh 11.
For COc1ccc(NC(=O)c2sc(SCc3ccccc3)nc2N)cc1 the results were SENP8 block-1 16, SENP8 block-2 1, SENP7 block 15, Platelet DG rel 4 and SENP6 inh 14.
`COC1=CC(=O)c2ccccc2C1=O` gave SENP8 block-1 -221, SENP8 block-2 51*, SENP7 block 18 and SENP6 inh 56*.
`Cc1cc(-c2ccc(N=Nc3c(S(=O)(=O)O)cc4cc(S(=O)(=O)O)cc(N)c4c3O)c(C)c2)ccc1N=Nc1c(S(=O)(=O)O)cc2cc(S(=O)(=O)O)cc(N)c2c1O` gave SENP8 block-2 72*, SENP7 block 41 and SENP6 inh 26.
Screening O=c1/c(=C/c2ccccn2)sc2nc3ccccc3n12 returned SENP8 block-1 -42, SENP8 block-2 79*, SENP7 block 98*, Platelet DG rel 26 and SENP6 inh 84*.
For Cc1ccccc1-n1c(=O)cc(N2CCCCCC2)[nH]c1=O the results were SENP8 block-1 22, SENP8 block-2 -3, SENP7 block -5, Platelet DG rel -8 and SENP6 inh 0.
CCN(C(=O)COC(=O)c1cc(OC)ccc1Br)C1CCS(=O)(=O)C1 (stereo not given) was read as SENP8 block-1 10, SENP8 block-2 -22, SENP7 block -13 and SENP6 inh -7.
For C(=N\Nc1nc2ccccc2[nH]1)/c1ccccn1 the results were SENP8 block-1 13 and Platelet DG rel 62*.
Screening COc1cc(C(=O)O/N=C(\N)c2ccccn2)cc(OC)c1OC returned SENP8 block-1 4, SENP8 block-2 7, SENP7 block 2, Platelet DG rel 3 and SENP6 inh -3.
For COc1cccc(-c2noc(-c3ccc(Br)o3)n2)c1 the results were SENP8 block-1 13, SENP8 block-2 57*, SENP7 block 73* and SENP6 inh 2.
COc1ccc(NC(=O)/C(Cl)=C(/Cl)S(=O)Cc2ccccc2)cn1 (stereo not given) was read as SENP8 block-1 18, SENP8 block-2 -12, SENP7 block -6, Platelet DG rel 57* and SENP6 inh -17.
`Cc1ccc(Cl)cc1Nc1nc(-c2sc(NC(=O)c3cccc(Cl)c3)nc2C)cs1` gave SENP8 block-2 56*, SENP7 block -3, Platelet DG rel 2 and SENP6 inh 66*.
Oc1ccc(Br)cc1-c1cc(-c2ccc(Cl)cc2)n[nH]1 was read as SENP8 block-1 22, SENP8 block-2 -19, SENP7 block 4, Platelet DG rel 1 and SENP6 inh 1.
Cc1ccccc1NC(=O)c1ccc2c(c1)OCCO2 was read as SENP8 block-1 23, SENP8 block-2 -3, SENP7 block 0, Platelet DG rel 4 and SENP6 inh 22.
Screening Nc1c(C(=O)NCc2ccco2)c2nc3ccccc3nc2n1CCc1ccc(F)cc1 returned SENP8 block-1 -259, SENP8 block-2 58*, SENP7 block 44, Platelet DG rel 4 and SENP6 inh 67*.
CCN(c1ccccc1)S(=O)(=O)c1ccc(Cl)c(NC(=O)COC(=O)c2cc(O)c3ccccc3c2O)c1 was read as SENP8 block-2 32, SENP7 block 12, Platelet DG rel 9 and SENP6 inh 62*.
Screening CCCCC[n+]1ccn(C2=C([O-])c3ccccc3C(=O)/C2=N\S(=O)(=O)c2ccc(Cl)cc2)c1 returned SENP8 block-1 71*, SENP8 block-2 19, SENP7 block 19, Platelet DG rel 4 and SENP6 inh 47.
`CC1(C)Cc2ccccc2C2CC(O)C(=O)N21` (stereo not given) gave SENP8 block-1 40*, SENP8 block-2 4, SENP7 block 4, Platelet DG rel -6 and SENP6 inh -2.
O=C(Nc1ccccc1F)Oc1cccc(OC(=O)Nc2ccccc2F)c1 was read as SENP8 block-1 19, SENP8 block-2 64*, SENP7 block 73*, Platelet DG rel 17 and SENP6 inh 69*.
Cc1nc2ccc(NC(=O)c3cccs3)cc2s1 was read as SENP8 block-1 2, SENP8 block-2 -12, SENP7 block -2, Platelet DG rel 10 and SENP6 inh -7.
Screening CCOC(=O)N1CCN(CC(=O)N2c3ccccc3Sc3ccccc32)CC1 returned SENP8 block-1 4, SENP8 block-2 -4, SENP7 block -7, Platelet DG rel -4 and SENP6 inh 2.
Screening CCOc1ccc(N=Cc2ccc([N+](=O)[O-])cc2)c(O)c1 returned SENP8 block-1 41*.
Screening COc1ccccc1C(=O)Nc1nc2cc3c(cc2s1)OCO3 returned SENP8 block-1 -462, SENP8 block-2 20, SENP7 block 79*, Platelet DG rel 3 and SENP6 inh 48.
Screening N#C/C(=C\c1cn(CCOc2ccccc2)c2ccccc12)C(=O)NCc1cccs1 returned SENP8 block-1 -46, SENP8 block-2 -2, SENP7 block 1, Platelet DG rel 10 and SENP6 inh 11.
`Nc1ccc(N2CCN(C(=O)c3cccs3)CC2)cc1` gave SENP8 block-1 50*, SENP8 block-2 -8, SENP7 block -4, Platelet DG rel -1 and SENP6 inh -3.
For COc1ccc(C(=O)O/N=C(\N)c2ccccn2)c(OC)c1 the results were SENP8 block-1 3, SENP8 block-2 8, SENP7 block 32, Platelet DG rel 40 and SENP6 inh 22.
